The record followed here is PubChem BioAssay.

Molecules are shown by their SMILES. For part of these data: Potency and affinity values are given separately. Activity calls are given as the source filed them.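 How the source made its calls, unless noted: active means compound raising the membrane signal above positive-control mean plus 3 SD in both repeats, and a primary screen hit; inactive means the rest.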

The test system of assay [1] is TRPC4 beta (transient receptor potential cation channel C4), mouse. Nature of the assay: activators of mouse TRPC4 channel, confirmation, cell-based, Fluo4 calcium, HEK293 TRPC4beta/mu-opioid, duplicates, 10 µM (AID 2426;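 active means fluorescence ratio normalized to control raised more than 50% in primary screen plus both repeat runs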;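 on activation: percent rise of integrated ratio over buffer wells lacking compound which define 0%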). The conditions noted are these: Fluo4 calcium fluorescence, at 10 µM; hits give high values.
The test system of assay [2] is transient receptor potential cation channel C4 beta (TRPC4), mouse. The assay is described as follows: activators of mouse TRPC4 channel, confirmation, cell-based, second round, Fluo4, HEK293 TRPC4beta/mu-opioid, 1 µM (AID 2461;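 active means primary screen active and over 50% activation in each of two duplicate runs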). Conditions: Fluo4 calcium fluorescence, at 1 µM; hits give high values.
Assay [3] has as its system TRPC4 (transient receptor potential cation channel C4 beta), mouse. Nature of the assay: positive allosteric modulators of mouse TRPC4, confirmation, cell-based, second round, Fluo-4, HEK293 TRPC4beta/mu-opioid, 1 µM (AID 2554;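 active means primary screen hit whose fluorescence ratio, in both repeats, exceeds the weak agonist control mean by 3 SD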). Conditions: DAMGO EC20, Fluo-4 calcium flux, at 1 µM; hits give high values. On the technique in general: A change in cytosolic calcium serves as a functional read-out for many receptors and channels.

For assay [4], the system named is TRPC4 beta (transient receptor potential cation channel C4), mouse. The assay is described as follows: positive allosteric modulators of mouse TRPC4, confirmation, cell-based, Fluo-4, HEK293 TRPC4beta/mu-opioid (AID 2555;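 active means primary screen hit whose calcium fluorescence ratio, in both repeats, exceeds the weak agonist control mean by 3 SD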). Conditions: DAMGO EC20, Fluo-4 calcium flux, at 10 µM; hits give high values.
The target in assay [5] is Short transient receptor potential channel 4 (Mus musculus) (UniProt Q9QUQ5). Nature of the assay: inhibitors of mouse TRPC4 channel, confirmation, cell-based, Fluo4, HEK293 TRPC4beta/mu-opioid (AID 2636;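 active means calcium signal cut by more than 3 SD below the full-agonist control yet still positive, in both repeats and the earlier primary screen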). Conditions: DAMGO, Fluo4 calcium flux, at 10 µM; hits give high values.
Assay [6] shares this target. The assay is described as follows: inhibitors of mouse TRPC4 channel, confirmation, cell-based, second round, Fluo4, HEK293 TRPC4beta/mu-opioid, 1 µM (AID 2637;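 active means calcium signal ratio cut to more than 3 SD under the fully stimulated control mean yet still positive, in both repeats and the primary screen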;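 on inhibition: percent of integrated ratio relative to wells lacking test compound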). The conditions noted are these: Fluo4 calcium flux, DAMGO, at 1 µM; hits give high values.
Assay [7] shares this target. Nature of the assay: mouse TRPC4 channel activators, dose response, cell-based, HEK293 TRPC4/mu-opioid, Fluo-4 calcium (AID 434937;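 active means primary screen activator hit with a dose response curve and TRPC4 channel activation at any tested dose; inactive means no activation, no dose response, or not a primary hit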).
Assay [8] shares this target. The assay is described as follows: TRPC4 positive allosteric modulators, dose response, cell-based, HEK293 TRPC4/mu-opioid, Fluo-4 calcium, EC20 DAMGO (AID 434941;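 active means earlier screen potentiator hit that boosts the TRPC4 ion channel at some dose, with a dose response; inactive means no potentiation, no dose response, or not a prior hit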;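 further: calcium entry triggered by an EC20 dose of DAMGO at the co-expressed mu-opioid receptor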).
Assay [9] has as its target Short transient receptor potential channel 6 (Mus musculus) (UniProt Q61143). Nature of the assay: inhibition of mouse TRPC6 channel, confirmation, selectivity assay for TRPC4 inhibitor project, cell-based, HEK293, membrane potential dye, duplicate (AID 434948;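 active means active in primary screen and both duplicates, each dropping signal beyond three positive-control SD with fluorescence still positive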). The conditions noted are these: HEK293 TRPC6, membrane potential dye fluorescence, at 10 µM; inhibition: hits give high values, stimulated with maximal-effect acetylcholine unless noted; outcome: stimulated with maximal-effect acetylcholine unless noted.

The target is the same in assay [10]. Nature of the assay: activation of mouse TRPC6 channel, confirmation, selectivity assay for TRPC4 activator project, cell-based, HEK293, membrane potential dye, duplicate (AID 434950;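 active means membrane potential signal rise above negative control mean plus 3 SD in both duplicates, also active in the earlier TRPC4 screen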;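 on activation: 0% = buffer only wells and 100% = acetylcholine maximal-effect wells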). The conditions noted are these: HEK293 TRPC6, membrane potential fluorescence, at 10 µM; hits give high values.
Assay [11] has the same target. The assay is described as follows: TRPC6 potentiation by TRPC4 potentiator hits, confirmation, selectivity assay for TRPC4 potentiator project, HEK293 cells, membrane potential dye, duplicate (AID 434952). Conditions: HEK293 TRPC6, membrane potential dye fluorescence, at 10 µM; maximal acetylcholine added after compound unless noted.
Assay [12] concerns the target Short transient receptor potential channel 4 (Mus musculus) (UniProt Q9QUQ5). Nature of the assay: calcium flux activators in TRPC4/5HT1a cells, counter-screen for TRPC4 activator project, cell-based, second counter screen, HEK293 TRPC4/5HT1a, Fluo-4 (AID 434977;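 active means calcium signal rise above buffer-control mean plus 5 SD in both duplicates, and also a hit in the primary screen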). Conditions: Fluo-4 calcium flux, at 10 µM; hits give high values.
Assay [13] can be described thus: calcium flux inhibitors in TRPC4/5HT1a cells, confirmation, counter-screen for TRPC4 inhibitor project, cell-based, second counter screen, HEK293 TRPC4/5HT1a, Fluo-4 (AID 434978;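 active means primary screen active whose calcium signal fell more than 3 SD beyond the full-serotonin control mean in both duplicate plates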;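 on outcome: serotonin given first at submaximal then at maximal dose after compound preincubation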). The conditions noted are these: Fluo-4 calcium flux, at 10 µM; inhibition: hits give high values, serotonin added to trigger calcium flux unless noted; outcome: serotonin added to trigger calcium flux unless noted.

The subject of assay [14] is TRPC4 (mouse), co-expressed with 5HT1a in HEK293. Nature of the assay: calcium flux potentiators in TRPC4/5HT1a cells, confirmation, counter-screen for TRPC4 potentiator project, cell-based, second counter screen, HEK293 TRPC4/5HT1a, Fluo-4 (AID 434979;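 active means signal rise over 3 SD above mean of control wells given weak agonist, in both repeats and first screen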). The conditions noted are these: Fluo-4 calcium flux, at 10 µM; outcome: serotonin added at its EC20 dose unless noted; potentiation: hits give high values, serotonin added at its EC20 dose unless noted.

The nature of assay [15]: calcium flux activation in mu-opioid HEK293 cells, confirmation, counter-screen for TRPC4 activator project, cell-based, HEK293 mu-opioid receptor line (AID 449723;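 active means hit in primary screen, with calcium signal over 5 SD above buffer well mean in both duplicates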;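 further: counter screen cells carry the mu-opioid receptor alone and lack TRPC4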). Conditions: Fluo-4 calcium fluorescence, at 10 µM; hits give high values.
The nature of assay [16]: calcium flux enhancement in mu-opioid HEK293 cells, confirmation, counter-screen for TRPC4 allosteric potentiator project, cell-based, HEK293 mu-opioid receptor line (AID 449724;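 active means calcium signal rise more than 3 SD above the low-dose agonist control mean, in both duplicate plates and the primary screen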;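 further: HEK293 cells carrying mu-opioid receptor only with no TRPC4 channel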). Conditions: Fluo-4 calcium flux, at 10 µM; compound added before EC20 DAMGO stimulus unless noted.
Assay [17] deals with Short transient receptor potential channel 4 (Mus musculus) (UniProt Q9QUQ5). Nature of the assay: mouse TRPC4 channel inhibitors, dose response, cell-based, HEK293 TRPC4/mu-opioid, Fluo-4 calcium (AID 434942;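 active means primary screen inhibitor hit that blocks the TRPC4 channel at some tested dose, yielding a dose curve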).

Short transient receptor potential channel 4 (Mus musculus), sequence (Q9QUQ5 whole entry, looked up): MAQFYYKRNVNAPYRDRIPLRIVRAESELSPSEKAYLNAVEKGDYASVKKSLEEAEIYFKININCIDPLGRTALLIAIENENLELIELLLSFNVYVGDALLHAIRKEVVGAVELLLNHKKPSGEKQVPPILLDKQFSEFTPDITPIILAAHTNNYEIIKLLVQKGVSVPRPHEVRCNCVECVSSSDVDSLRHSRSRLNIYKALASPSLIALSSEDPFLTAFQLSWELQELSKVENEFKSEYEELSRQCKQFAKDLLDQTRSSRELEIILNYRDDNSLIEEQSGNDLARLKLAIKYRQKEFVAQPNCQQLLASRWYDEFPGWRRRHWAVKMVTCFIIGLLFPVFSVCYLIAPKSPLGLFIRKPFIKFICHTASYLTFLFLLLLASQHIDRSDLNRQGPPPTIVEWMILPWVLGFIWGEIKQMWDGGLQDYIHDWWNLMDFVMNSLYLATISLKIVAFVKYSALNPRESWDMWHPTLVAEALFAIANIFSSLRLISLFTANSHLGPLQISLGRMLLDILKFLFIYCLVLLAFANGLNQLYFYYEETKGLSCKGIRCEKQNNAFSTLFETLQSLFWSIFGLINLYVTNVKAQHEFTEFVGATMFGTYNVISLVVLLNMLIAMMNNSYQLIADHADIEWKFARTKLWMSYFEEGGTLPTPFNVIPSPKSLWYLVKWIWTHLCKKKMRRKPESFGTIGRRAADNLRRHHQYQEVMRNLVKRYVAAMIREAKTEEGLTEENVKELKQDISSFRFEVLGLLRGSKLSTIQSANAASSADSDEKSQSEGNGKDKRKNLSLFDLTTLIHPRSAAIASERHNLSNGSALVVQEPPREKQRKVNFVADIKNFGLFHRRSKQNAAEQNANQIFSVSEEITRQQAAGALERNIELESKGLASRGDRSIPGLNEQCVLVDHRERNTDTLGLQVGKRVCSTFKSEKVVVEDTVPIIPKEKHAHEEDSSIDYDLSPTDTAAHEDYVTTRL
Short transient receptor potential channel 6 (Mus musculus), sequence (Q61143 whole entry, looked up): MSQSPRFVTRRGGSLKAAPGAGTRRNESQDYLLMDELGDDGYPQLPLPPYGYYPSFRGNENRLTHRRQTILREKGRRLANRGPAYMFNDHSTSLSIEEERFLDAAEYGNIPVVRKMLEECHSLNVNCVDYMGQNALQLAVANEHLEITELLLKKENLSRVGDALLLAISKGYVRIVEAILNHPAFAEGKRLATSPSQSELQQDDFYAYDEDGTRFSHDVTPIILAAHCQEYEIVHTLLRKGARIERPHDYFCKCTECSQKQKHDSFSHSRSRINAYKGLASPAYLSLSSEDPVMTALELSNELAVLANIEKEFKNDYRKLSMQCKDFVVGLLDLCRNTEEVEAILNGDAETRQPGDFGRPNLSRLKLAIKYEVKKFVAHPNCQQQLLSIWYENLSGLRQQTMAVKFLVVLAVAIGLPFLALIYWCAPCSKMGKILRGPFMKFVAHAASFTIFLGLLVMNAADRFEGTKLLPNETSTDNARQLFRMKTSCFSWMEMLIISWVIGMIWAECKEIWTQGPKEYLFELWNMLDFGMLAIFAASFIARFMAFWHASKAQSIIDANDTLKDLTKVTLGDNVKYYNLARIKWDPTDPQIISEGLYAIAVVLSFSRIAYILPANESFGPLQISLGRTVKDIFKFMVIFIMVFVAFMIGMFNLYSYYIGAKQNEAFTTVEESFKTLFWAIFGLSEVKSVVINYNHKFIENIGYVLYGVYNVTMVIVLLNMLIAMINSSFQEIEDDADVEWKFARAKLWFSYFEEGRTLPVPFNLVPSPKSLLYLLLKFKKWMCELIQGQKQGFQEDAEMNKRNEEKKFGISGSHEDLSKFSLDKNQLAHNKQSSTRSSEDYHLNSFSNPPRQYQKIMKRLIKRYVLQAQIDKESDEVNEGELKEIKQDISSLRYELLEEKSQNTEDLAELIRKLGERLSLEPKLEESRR

In the case of `CCOC(=O)C1(c2ccccc2)CCN(CC(=O)Nc2ccc(C)cc2)CC1`, the outcome in assay [1], in assay [2], in assay [3], in assay [4], in assay [6] and in assay [7] was inactive. Moreover, the result in assay [8], in [10], in assay [12] and in assay [15] was inactive. Besides, in assay [5], the inhibition was 80% (active). The outcome in assay [9], in [11], in assay [13], in assay [14] and in [16] was “inactive [setting not given]” each time.

In the case of `CCc1nccc2c1[nH]c1ccccc12`, the outcome in [1], in assay [2], in assay [3], in [4], in [7] and in assay [8] was inactive. Besides, the compound was called inactive in assay [9], in [10], in assay [11], in assay [12], in assay [14] and in assay [15]. The result in assay [16] was inactive. For the same compound, the inhibition was 93% (active) in assay [5], 63% (active) in assay [6] and 9.99% (active) in [13].

Turning to `CCN1CCN(Cc2cc(Br)ccc2O)CC1`, the result in assay [1], in assay [2], in [5], in assay [6], in assay [7] and in [17] was inactive. The compound was called inactive in assay [9], in assay [10], in [11], in [12], in assay [13] and in [15]. For the same compound, the outcome in [16] was inactive. Further, the potentiation in assay [3] is 19% (active); in [4], 22% (active); in [14] it was 16.8% (active).

For `COc1ccc(Br)cc1CN1CCN(C(=O)Cc2ccccc2)CC1`, the outcome in [1], in assay [2], in assay [3], in [4], in assay [6] and in assay [7] was inactive. For the same compound, the outcome in assay [8], in assay [9], in [10], in assay [11], in assay [12] and in [14] was inactive. Moreover, the result in assay [15] and in assay [16] was inactive. Besides, the inhibition in [5] was 89% (active); in assay [13], 20.6% (active).

Take `CC(Cc1ccccc1Sc1ccccc1O)N(C)C` (stereo not given): the outcome in [1], in assay [2], in [3], in assay [4], in assay [7] and in assay [8] was inactive. Moreover, the result in [10], in assay [11], in [12], in assay [14], in [15] and in [16] was inactive. The inhibition is 99% (active) in [5], 70% (active) in [6], 50.5% (active) in [9] and 33% (active) in [13].

On to `Cc1c(P(=S)(c2ccccc2)c2ccccc2)[n+]2ccccc2n1C`, for which the result in assay [1], in assay [2], in [3], in assay [4], in [5] and in [6] was inactive. Moreover, the result in [7], in [8], in assay [17], in assay [9], in [10] and in assay [11] was inactive. In addition, the result in assay [12], in assay [13], in assay [14], in assay [15] and in assay [16] was inactive.

In the case of `CCN1CCN(c2cc(N3CCCC3)c([N+](=O)[O-])cc2F)CC1`, the outcome in assay [1], in assay [2], in [5], in assay [6], in [7] and in assay [8] was inactive. In addition, the result in assay [17], in assay [9], in assay [10], in [11], in [12] and in assay [13] was inactive. Further, the outcome in [15] and in assay [16] was inactive. The figures for the potentiation in [3], in assay [4] and in assay [14] were 31% (active), 11% (active) and 17.9% (active), respectively.

As to `O=C(c1cccc(C(F)(F)F)c1)C1CCCN(Cc2ccccc2O)C1` (stereo not given), the result in [1], in assay [2], in [3], in assay [4], in assay [6] and in [7] was inactive. For the same compound, the outcome in [8], in assay [9], in assay [10], in assay [11], in assay [12] and in [14] was inactive. Further, the result in assay [15] and in assay [16] was inactive. Further, the inhibition was 87% (active) in [5] and 24.6% (active) in assay [13].

Regarding `COc1ccc(OC)c(CN2CCCC(C(=O)c3sccc3C)C2)c1` (stereo not given), the outcome in assay [1], in assay [2], in assay [3], in assay [4], in [7] and in assay [8] was inactive. In addition, the outcome in assay [9], in assay [10], in [11], in assay [12], in assay [14] and in [15] was inactive. Further, in assay [16], the outcome was inactive. Moreover, the inhibition in assay [5] was 97% (active); in assay [6] it was 50% (active); in [13], 25.9% (active).

Consider `COc1ccc(C)cc1NC1=NC(C)(C)CS1`, for which the outcome in assay [1], in [2], in [3], in assay [4], in assay [7] and in assay [8] was inactive. For the same compound, the call in [9], in assay [10], in [11], in assay [12], in [13] and in assay [14] was inactive. Besides, the result in assay [15] and in assay [16] was inactive. Besides, the inhibition in assay [5] is 89% (active); in assay [6], 42% (active).

On to `COc1cccc(O)c1CN1CCCC(C(=O)c2sccc2C)C1` (stereo not given), for which the result in assay [1], in [2], in [3], in assay [4], in assay [7] and in [8] was inactive. Also, the outcome in assay [9], in assay [10], in assay [11], in assay [12], in assay [14] and in [15] was inactive. For the same compound, the outcome in [16] was inactive. For the same compound, the inhibition in assay [5] is 94% (active); in assay [6] it was 40% (active); in [13], 29.8% (active).

For `CCN(CC)CC(=O)Nc1ccc(Cl)cc1C(=O)c1ccccc1`, the outcome in [1], in assay [2], in [3], in assay [4], in assay [6] and in assay [7] was inactive. For the same compound, the result in assay [8], in [9], in assay [10], in assay [11], in assay [12] and in [14] was inactive. For the same compound, the outcome in assay [15] and in assay [16] was inactive. The figures for the inhibition in assay [5] and in [13] were 89% (active) and 33.6% (active), respectively.

Regarding `CCOC(=O)C1(c2ccccc2)CCN(CCC(=O)Nc2ccccc2OC)CC1`, the activation is 70% (active) in assay [1] and 62% (active) in [10]. Further, the outcome in assay [2], in assay [3], in assay [4], in [5], in assay [6] and in assay [8] was inactive. For the same compound, the result in [17], in assay [12] and in assay [15] was inactive. Further, the outcome in [9], in [11], in [13], in [14] and in assay [16] was “inactive [setting not given]” each time.

The inhibition is the drop in the measured response relative to a control, in per cent.
